From PubChem
Rows were chosen to be rich in hits. Some 2.4% of all compounds tested hit in one or more screens of this group.
POLB inh: blocks human DNA polymerase beta activity; P06746; Potency, µM (top dose mostly 114 µM), hits mostly inhibitors; AID 485314; Pol beta primer extension/strand displacement, fluorescence kinetic; 340,000 tested, 1.3% active
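Human Pol beta at 10 nM; strand-displacement substrate 50 nM final. Compound exposure 15 min at room temperature before start, reaction 10 min at room temperature.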
Pol iota inh: inhibitors of human DNA polymerase iota | Q9UNA4 | Pol iota fluorescent replication assay, 10 min | Potency, µM (top dose mostly 115 µM), actives largely listed as inhibitors | 390,000 tested, 1% active
Target sequence (Q9UNA4 whole entry, looked up): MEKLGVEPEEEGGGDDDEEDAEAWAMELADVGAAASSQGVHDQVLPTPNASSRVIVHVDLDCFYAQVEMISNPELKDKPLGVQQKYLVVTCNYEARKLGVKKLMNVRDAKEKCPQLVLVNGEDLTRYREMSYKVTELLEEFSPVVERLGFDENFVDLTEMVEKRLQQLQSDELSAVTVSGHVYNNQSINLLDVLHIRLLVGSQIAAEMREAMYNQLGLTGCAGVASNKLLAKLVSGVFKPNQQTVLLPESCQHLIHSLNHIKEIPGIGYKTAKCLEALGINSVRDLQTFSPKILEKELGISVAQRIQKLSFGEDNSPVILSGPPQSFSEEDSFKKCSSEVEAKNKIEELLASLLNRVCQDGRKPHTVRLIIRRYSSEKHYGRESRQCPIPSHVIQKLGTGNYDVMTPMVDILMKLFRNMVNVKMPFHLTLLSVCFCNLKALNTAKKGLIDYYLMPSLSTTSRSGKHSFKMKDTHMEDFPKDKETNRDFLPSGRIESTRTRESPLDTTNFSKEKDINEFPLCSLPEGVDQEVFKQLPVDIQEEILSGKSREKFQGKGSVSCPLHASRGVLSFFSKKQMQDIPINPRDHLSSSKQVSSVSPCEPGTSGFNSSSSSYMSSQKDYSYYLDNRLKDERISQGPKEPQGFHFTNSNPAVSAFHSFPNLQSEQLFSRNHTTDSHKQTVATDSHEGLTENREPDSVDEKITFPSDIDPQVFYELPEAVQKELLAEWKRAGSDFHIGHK
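Pol iota at 10 nM preincubated 15 min with compounds at room temperature; reaction started with fluorescent substrate, 50 nM final. Fluorescence read kinetically at 0 and 10 min; buffer-only wells as negative control.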
FEN1 inhibitor: inhibitors of human flap endonuclease 1; P39748; Recombinant FEN1 flap cleavage, fluorescence, 15 min; Potency, µM (doses to about 114 µM), hits mostly inhibitors; 390,000 tested, 0.35% active; AID 588795; further: nearly all actives have a fitted effect of over 65% in size
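Quantitative HTS format: each compound was titrated, incubated with 10 nM nuclease for 15 min at room temperature, then challenged with flap substrate at 50 nM final. Signal change over 15 min gave concentration–effect curves.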
Pol eta inh: DNA polymerase eta (human) inhibition; 390,000 tested, 1.2% active; recombinant Pol eta, fluorescent DNA replication assay; Potency, µM (top dose mostly 114 µM), most hits filed as inhibitors; Q9Y253; AID 588591
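Pol eta (10 nM) was preincubated with compounds for 15 min at room temperature, after which fluorescent replication substrate (50 nM final) was added to start the reaction. Fluorescence was read kinetically at 0 and 10 min.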
Pol kappa inh: inhibitors of human DNA polymerase kappa; Potency, µM (series often up to 107 µM), usual class: inhibitors; 400,000 tested, 0.53% active; purified Pol kappa, fluorescent DNA synthesis assay, 10 min; AID 588579
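Enzyme at 10 nM met test compounds for 15 min at room temperature. Substrate addition (50 nM final) began the reaction, which was monitored by fluorescence at 0 and 10 min.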
TDP1 block: TDP1 (human) enzyme inhibition; Q9NUW8; recombinant TDP1, AlphaScreen DNA substrate cleavage; Potency, µM (top dose mostly 130 µM), hits mostly inhibitors; 350,000 tested, 0.28% active; further: nearly all actives have a fitted effect of over 40% in size
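Tdp1 1 nM final; 15 min RT w/ cpd; substrate 15 nM, 5 min; beads 10 ug/ml, 10 min; AlphaScreen read. Neg ctrl: no enzyme.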
A number is an active result; ! = not confirmed by another sample; [ ] = dose if it differs, or a comment. The call rests on the fitted dose curve; in most records, active means well fitted curve in the direction sought with a large enough effect; inconclusive means small, poorly fitted or top-dose-only effect, or another doubt; inactive means no such curve, though single readings can be large; an effect the other way counts as inactive or inconclusive.

Screening CCOc1ccc(NC(=O)c2ccc(N)cc2)cc1 returned POLB inh inactive, Pol iota inh inactive, FEN1 inhibitor inactive, Pol eta inh inactive, Pol kappa inh inactive and TDP1 block inactive.
C=Cc1ccc(Cn2c(C(=O)O)c(CNC3CCCCC3)c3ccc(C)cc32)cc1 was read as POLB inh inactive, Pol iota inh inactive, FEN1 inhibitor inactive, Pol eta inh inactive, Pol kappa inh inactive and TDP1 block inactive.
Screening [O-][N+]12CCCc3cccc(c31)CCC2 returned Pol iota inh inconclusive, FEN1 inhibitor inconclusive and Pol kappa inh inactive.
`C#CCOCCOCCOCCNc1nc(N2CCN(C(=O)CCCCCCCCCCNC(=O)[C@H]([C@@H](C)CC)n3cc(CCCCN=C(N)N)nn3)CC2)nc(N2CCN(C(=O)CCCCCCCCCCNC(=O)[C@H](CCCCN)n3cc(C)nn3)CC2)n1` gave Pol iota inh inconclusive, FEN1 inhibitor 25.1µM, Pol eta inh inconclusive, Pol kappa inh inactive and TDP1 block inactive.
Screening O=C1COc2cc(S(=O)(=O)NCc3ccco3)c(Cl)cc2N1 returned POLB inh inactive, Pol iota inh inconclusive, FEN1 inhibitor inactive, Pol kappa inh inactive and TDP1 block 56.2µM.
`CCCCc1c(C(=O)O)cc(OC)cc1C(=O)O` gave POLB inh inactive, Pol iota inh inactive, FEN1 inhibitor inactive, Pol eta inh inactive, Pol kappa inh inactive and TDP1 block inactive.
Screening O=S(=O)(N1CCN(c2nc(-c3cccs3)nc3ccccc23)CC1)C(F)(F)F returned Pol iota inh inactive, FEN1 inhibitor inactive and Pol kappa inh inactive.
CN(C)CCn1nnnc1SCC1=C(C(=O)O)N2C(=O)[C@@H](NC(=O)Cc3csc(N)n3)[C@H]2SC1 was read as Pol iota inh 14.1µM, FEN1 inhibitor inconclusive, Pol eta inh inconclusive and Pol kappa inh 50.1µM.
For CC(C)NC(=O)N1CC[C@@]2(CCCN(C(=O)Oc3ccccc3)C2)C1 the results were Pol kappa inh inactive.
For O=[N+]([O-])c1c(Cl)cccc1-c1c[nH]cc1Cl the results were Pol kappa inh inactive[19.4 µM].
`N#Cc1c(-c2ccc(Cl)cc2)cc(-c2cccs2)nc1SCC(=O)O` gave POLB inh inconclusive, Pol iota inh 17.8µM, FEN1 inhibitor inactive, Pol eta inh inactive and Pol kappa inh inconclusive.
OC[C@@H]1OC(O)[C@@H](O)[C@H](O)[C@H]1O (some centres not stated) was read as Pol kappa inh inactive and TDP1 block inactive.
COc1ccc(/C=C/c2nccc3ccccc23)cc1OC was read as Pol iota inh inactive, FEN1 inhibitor inactive and Pol kappa inh inactive.
For Cc1ccc2oc(-c3ccc(NC(=O)COc4ccccc4)cc3O)nc2c1 the results were Pol iota inh 89µM, FEN1 inhibitor inactive and Pol kappa inh inactive.
For O=C(CC1N=C2c3ccccc3N=C(SCc3ccc(F)cc3)N2C1=O)NCc1ccco1 (configuration not stated) the results were POLB inh 50µM, Pol iota inh inactive, FEN1 inhibitor inactive, Pol eta inh inactive, Pol kappa inh inactive and TDP1 block inactive.
COc1ccc(NC(=O)Cn2nc(C)c3c(C)n(-c4ccccc4)nc3c2=O)cc1OC was read as POLB inh 50µM, Pol iota inh inconclusive, FEN1 inhibitor inconclusive, Pol eta inh inconclusive, Pol kappa inh inactive and TDP1 block inactive.
CC1=C(c2ccc(Cl)cc2)[N+](=O)C(C)(C)N1[O-] was read as POLB inh inactive, Pol iota inh inconclusive, FEN1 inhibitor inactive, Pol eta inh inactive, Pol kappa inh inactive and TDP1 block inactive.
CC[C@H](NC(=O)[C@H](CCC(=O)O)NC(=O)[C@H](CCC(=O)O)NC(=O)[C@H](CC(=O)O[S+](=O)([O-])c1cccc2c(NCCN)cccc12)NC(=O)[C@H](CCC(=O)O)NC(=O)[C@H](CC(=O)O)NC(C)=O)C(=O)ON[C@@H](C)C(=O)N[C@@H](CO)C(=O)N[C@@H](CCCCNC(=O)c1ccc(N=Nc2ccc(N(C)C)cc2)cc1)C(N)=O was read as Pol kappa inh inactive and TDP1 block inactive.
Screening COc1ccccc1/C=C\C=N\NC(=O)CCn1nnc2ccccc21 returned POLB inh inactive, Pol iota inh inactive, FEN1 inhibitor inactive, Pol eta inh inactive, Pol kappa inh inactive and TDP1 block inactive.
C(=C\c1ccnc2ccccc12)/c1cc2c3c(c1)CCCN3CCC2 was read as Pol iota inh inactive, FEN1 inhibitor inactive and Pol kappa inh inactive.
CCC(=O)N(CCC(c1ccc(C)cc1)c1ccco1)Cc1ccco1 (configuration not stated) was read as POLB inh 25µM, Pol iota inh 45µM, FEN1 inhibitor inactive, Pol eta inh inconclusive, Pol kappa inh inconclusive and TDP1 block inactive.
For CCn1c(SCC(=O)Nc2nccc(C)n2)nc2ccccc21 the results were POLB inh 79.4µM, Pol iota inh inconclusive, FEN1 inhibitor inactive, Pol eta inh inactive, Pol kappa inh inactive and TDP1 block inactive.
CCOc1cccc(NC(=O)/C(C#N)=C\c2cn(CC(=O)O)c3ccccc23)c1 was read as POLB inh 50µM, Pol iota inh inactive, FEN1 inhibitor inactive, Pol eta inh inconclusive and Pol kappa inh inactive.
For CN(C)c1ccc2c(O)cc(=O)n(C)c2c1 the results were POLB inh inactive, Pol iota inh inactive, FEN1 inhibitor inconclusive, Pol eta inh inactive, Pol kappa inh inactive and TDP1 block inactive.
For COc1ccc(/C=N/NC(=O)c2cc(-c3ccc4c(c3)OCO4)n[nH]2)cc1OC the results were POLB inh 4.5µM, Pol iota inh inconclusive, FEN1 inhibitor inactive, Pol eta inh inconclusive, Pol kappa inh inconclusive and TDP1 block inactive.
COc1cccc(CNC(=O)c2ccc3c(=O)n4nc(Nc5ccccc5)sc4nc3c2)c1 was read as POLB inh inactive, Pol iota inh inactive, FEN1 inhibitor inactive, Pol eta inh inconclusive, Pol kappa inh inactive and TDP1 block inactive.
For O=C(Nc1nc(-c2cccs2)cs1)c1ccc([N+](=O)[O-])o1 the results were Pol iota inh inconclusive, FEN1 inhibitor inactive, Pol eta inh 79µM, Pol kappa inh inactive and TDP1 block inactive.
CCOCC(=O)Nc1ccc(S(=O)(=O)Nc2nccs2)cc1 was read as POLB inh inactive, Pol iota inh inactive, FEN1 inhibitor inactive, Pol eta inh inactive, Pol kappa inh inactive and TDP1 block inactive.
COc1ccc(C=O)cc1COc1ccc(F)cc1F was read as POLB inh 17.8µM, Pol iota inh inconclusive, FEN1 inhibitor inactive, Pol eta inh inconclusive, Pol kappa inh inactive and TDP1 block inactive.
`COc1cccc(C2C3=C(N=c4s/c(=C\c5ccc(OCC(=O)O)cc5)c(=O)n42)c2ccccc2CC3)c1` (configuration not stated) gave POLB inh inconclusive, Pol iota inh inactive, FEN1 inhibitor inactive, Pol eta inh 89.1µM and Pol kappa inh inactive.
